# Several values for one entry are separate records, joined by “and”; a condition that tells them apart may be missing. Equal values may be shown once. For some assays here: Potency and affinity values are given separately.
# Columns and labels:
# Design in all cases: scale not given: direction of the effect not stated beside the values
# [1] = biological target: Protein translocase subunit SecA (Escherichia coli (strain K12)) (UniProt P10408); test: Assay to Identify E. coli SecA ATPase Inhibitors; assay type: functional; conditions: 30 µM
# Protein translocase subunit SecA (Escherichia coli (strain K12)), sequence (P10408 whole entry): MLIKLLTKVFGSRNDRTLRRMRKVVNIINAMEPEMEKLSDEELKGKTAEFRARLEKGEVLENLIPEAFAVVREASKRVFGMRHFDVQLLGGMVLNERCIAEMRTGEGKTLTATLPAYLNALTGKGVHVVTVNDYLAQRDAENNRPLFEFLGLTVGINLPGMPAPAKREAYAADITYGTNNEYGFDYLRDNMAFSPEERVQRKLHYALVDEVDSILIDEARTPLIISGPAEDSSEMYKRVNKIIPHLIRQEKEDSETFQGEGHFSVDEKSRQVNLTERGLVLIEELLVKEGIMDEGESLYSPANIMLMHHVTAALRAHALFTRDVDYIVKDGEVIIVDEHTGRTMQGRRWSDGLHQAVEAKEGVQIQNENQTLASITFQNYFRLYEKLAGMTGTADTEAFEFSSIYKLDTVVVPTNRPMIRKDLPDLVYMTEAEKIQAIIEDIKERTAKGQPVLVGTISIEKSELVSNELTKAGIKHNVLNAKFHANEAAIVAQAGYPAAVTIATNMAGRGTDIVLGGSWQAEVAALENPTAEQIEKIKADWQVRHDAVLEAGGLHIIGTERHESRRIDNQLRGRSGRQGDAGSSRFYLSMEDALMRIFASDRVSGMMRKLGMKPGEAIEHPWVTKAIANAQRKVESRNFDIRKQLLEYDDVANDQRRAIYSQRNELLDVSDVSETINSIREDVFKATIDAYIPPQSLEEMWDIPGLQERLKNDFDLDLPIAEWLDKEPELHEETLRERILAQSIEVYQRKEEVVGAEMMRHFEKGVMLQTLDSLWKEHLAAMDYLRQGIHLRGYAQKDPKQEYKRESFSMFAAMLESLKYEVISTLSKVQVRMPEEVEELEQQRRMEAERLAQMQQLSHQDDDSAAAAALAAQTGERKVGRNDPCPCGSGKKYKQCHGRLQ
# [2] = biological target: T1, Ubiquitin-activating enzyme e1, putative (Leishmania donovani (strain BPK282A1)) (UniProt E9BSI1); test: Leishmania donovani Ubiquitin Activating Enzyme (LdE1); assay type: functional; conditions: 30 µM
# T1 sequence (whole entry): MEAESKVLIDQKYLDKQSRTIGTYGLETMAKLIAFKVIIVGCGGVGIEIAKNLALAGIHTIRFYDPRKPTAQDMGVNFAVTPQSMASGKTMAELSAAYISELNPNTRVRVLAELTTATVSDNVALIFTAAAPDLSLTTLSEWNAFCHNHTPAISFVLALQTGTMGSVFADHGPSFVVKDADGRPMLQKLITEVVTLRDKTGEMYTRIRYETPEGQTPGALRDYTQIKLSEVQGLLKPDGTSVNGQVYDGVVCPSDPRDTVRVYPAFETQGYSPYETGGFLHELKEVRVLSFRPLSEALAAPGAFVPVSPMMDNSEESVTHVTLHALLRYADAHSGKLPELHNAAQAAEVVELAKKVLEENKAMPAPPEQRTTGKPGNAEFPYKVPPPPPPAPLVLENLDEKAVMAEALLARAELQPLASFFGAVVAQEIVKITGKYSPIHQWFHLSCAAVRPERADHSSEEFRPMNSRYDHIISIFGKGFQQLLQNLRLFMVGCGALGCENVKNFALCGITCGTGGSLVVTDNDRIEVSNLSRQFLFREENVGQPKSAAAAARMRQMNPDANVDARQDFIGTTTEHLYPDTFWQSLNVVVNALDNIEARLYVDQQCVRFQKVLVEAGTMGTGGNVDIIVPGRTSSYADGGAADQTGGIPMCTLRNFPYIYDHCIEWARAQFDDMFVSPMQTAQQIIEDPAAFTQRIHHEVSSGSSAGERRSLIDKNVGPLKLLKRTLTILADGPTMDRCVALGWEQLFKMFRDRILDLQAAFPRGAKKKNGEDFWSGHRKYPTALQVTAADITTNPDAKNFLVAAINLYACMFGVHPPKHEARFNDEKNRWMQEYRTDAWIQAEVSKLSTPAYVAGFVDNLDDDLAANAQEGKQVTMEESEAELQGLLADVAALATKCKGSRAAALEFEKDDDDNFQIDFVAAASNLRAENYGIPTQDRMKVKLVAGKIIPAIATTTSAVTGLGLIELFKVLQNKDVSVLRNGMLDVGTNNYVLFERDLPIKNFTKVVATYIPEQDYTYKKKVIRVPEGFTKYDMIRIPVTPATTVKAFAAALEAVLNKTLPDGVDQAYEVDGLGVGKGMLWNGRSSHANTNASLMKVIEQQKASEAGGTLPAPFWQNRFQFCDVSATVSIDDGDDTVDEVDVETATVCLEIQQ
# [3] = biological target: AMP-activated protein kinase, AMPK (Homo sapiens) (UniProt P54646+O43741+P54619+Q9UGJ0+Q9Y478+Q13131+Q9UGI9); test: AMP-dependent Kinase enzyme assay. An in vitro enzyme assay that detects ADP turnover that is directly proportional to AMPK activity. This uses naive AMPK that is activated during the assay with MK-8722; assay type: functional; conditions: 30 µM
# [4] = biological target: Sialic acid-binding Ig-like lectin 9 (Homo sapiens) (UniProt Q9Y336); test: Hs-Siglec9 ALPHAscreen SOP 20170721; conditions: 10 µM
# Sialic acid-binding Ig-like lectin 9 (Homo sapiens), sequence (Q9Y336 whole entry): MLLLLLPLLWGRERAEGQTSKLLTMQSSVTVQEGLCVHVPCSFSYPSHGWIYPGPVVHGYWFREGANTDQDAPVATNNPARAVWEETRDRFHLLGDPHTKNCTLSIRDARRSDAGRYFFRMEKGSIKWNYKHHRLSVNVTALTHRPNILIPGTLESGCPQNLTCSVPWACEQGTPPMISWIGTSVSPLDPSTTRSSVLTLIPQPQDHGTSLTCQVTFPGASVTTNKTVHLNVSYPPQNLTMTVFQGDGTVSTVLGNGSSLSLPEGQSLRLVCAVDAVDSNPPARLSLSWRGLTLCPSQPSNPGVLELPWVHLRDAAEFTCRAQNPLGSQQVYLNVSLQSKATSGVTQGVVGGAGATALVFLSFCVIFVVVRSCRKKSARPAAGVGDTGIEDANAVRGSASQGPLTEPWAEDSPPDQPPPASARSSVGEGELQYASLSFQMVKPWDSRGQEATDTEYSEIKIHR
# [5] = test system: Trypanosoma cruzi; test: Trypanosoma cruzi phosphomannomutase and mannose-1-phosphate guanylyltransferase assay; assay type: functional; conditions: 10 µM
# [6] = biological target: T2, Arginase-2, mitochondrial (Homo sapiens) (UniProt P78540); test: in vitro enzyme assay to detect the production of urea directly proportional to the activity of Arginase II; assay type: functional; conditions: 33.3 µM; also: in the data most compounds retested in dose-response had high values
# T2 sequence (whole entry): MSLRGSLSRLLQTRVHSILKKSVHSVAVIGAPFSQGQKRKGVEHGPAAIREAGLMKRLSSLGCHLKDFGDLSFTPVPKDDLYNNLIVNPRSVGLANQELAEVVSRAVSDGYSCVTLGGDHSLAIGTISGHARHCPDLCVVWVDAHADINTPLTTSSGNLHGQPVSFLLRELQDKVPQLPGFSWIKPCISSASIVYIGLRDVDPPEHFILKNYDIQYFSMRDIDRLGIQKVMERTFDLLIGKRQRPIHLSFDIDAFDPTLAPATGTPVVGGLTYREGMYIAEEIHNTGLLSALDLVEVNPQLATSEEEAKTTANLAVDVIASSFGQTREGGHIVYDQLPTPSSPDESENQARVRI
# [7] = biological target: T3, Proteasome subunit beta (Trypanosoma cruzi) (UniProt O96673); test: Trypanosoma cruzi proteasome chymotrypsin-like activity (TcProtChymo) assay.; also: in the data most compounds retested in dose-response had high values; assay type: functional; conditions: 9.37 µM
# T3 sequence (whole entry): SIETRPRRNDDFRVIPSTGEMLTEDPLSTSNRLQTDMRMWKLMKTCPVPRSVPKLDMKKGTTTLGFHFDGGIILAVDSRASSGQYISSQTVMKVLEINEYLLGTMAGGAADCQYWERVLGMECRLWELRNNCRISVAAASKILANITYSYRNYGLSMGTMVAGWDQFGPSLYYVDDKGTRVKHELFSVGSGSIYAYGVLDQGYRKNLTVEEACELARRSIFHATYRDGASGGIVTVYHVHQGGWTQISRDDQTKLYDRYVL
# [8] = species on record: Homo sapiens; test: To identify inhibition of the IFN signalling (Jak-Stat) pathway via expression of an eGFP reporter gene under the control of an IFN-stimulated response element (ISRE) containing MxA promoter.; assay type: functional; conditions: 30 µM
# [9] = biological target: T4, Tyrosyl-tRNA synthetase, putative (Trypanosoma cruzi (strain CL Brener)) (UniProt Q4DSP6); test: Trypanosoma cruzi tyrosyl tRNA synthetase (TcYRS) _High Tyrosine SOP; assay type: functional; conditions: 30 µM; also: in the data most compounds retested in dose-response had high values
# T4 sequence (whole entry): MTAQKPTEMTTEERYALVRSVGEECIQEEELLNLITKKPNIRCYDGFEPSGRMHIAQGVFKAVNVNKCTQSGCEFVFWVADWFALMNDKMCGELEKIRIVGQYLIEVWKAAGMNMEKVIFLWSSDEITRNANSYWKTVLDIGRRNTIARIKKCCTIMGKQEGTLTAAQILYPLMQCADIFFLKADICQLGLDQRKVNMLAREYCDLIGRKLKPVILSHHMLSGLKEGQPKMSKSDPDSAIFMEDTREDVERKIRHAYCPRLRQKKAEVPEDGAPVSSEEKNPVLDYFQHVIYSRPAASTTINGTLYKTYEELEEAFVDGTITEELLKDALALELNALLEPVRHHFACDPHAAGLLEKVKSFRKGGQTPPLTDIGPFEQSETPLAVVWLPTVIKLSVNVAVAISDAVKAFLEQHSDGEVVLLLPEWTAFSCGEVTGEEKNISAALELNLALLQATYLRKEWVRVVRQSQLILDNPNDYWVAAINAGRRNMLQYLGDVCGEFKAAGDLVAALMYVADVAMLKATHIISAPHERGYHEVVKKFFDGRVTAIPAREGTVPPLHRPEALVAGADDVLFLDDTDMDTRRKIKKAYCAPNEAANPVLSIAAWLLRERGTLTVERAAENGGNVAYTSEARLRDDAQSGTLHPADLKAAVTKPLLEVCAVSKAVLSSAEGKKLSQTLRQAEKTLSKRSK
# [10] = biological target: T4, Tyrosyl-tRNA synthetase, putative (Trypanosoma cruzi (strain CL Brener)); test: Trypanosoma cruzi tyrosyl tRNA synthetase (TcYRS) SOP; assay type: functional; conditions: 30 µM
# [11] = biological target: Chromo domain-containing protein 1 (Saccharomyces cerevisiae (strain ATCC 204508 / S288c) (Baker's yeast)) (UniProt P32657); test: ScCHD-1 Enzyme Inhibition Assay; assay type: functional; conditions: 30 µM; also: in the data most compounds retested in dose-response had high values
# Chromo domain-containing protein 1 (Saccharomyces cerevisiae (strain ATCC 204508 / S288c) (Baker's yeast)), sequence (P32657 whole entry, the tested form may be a part): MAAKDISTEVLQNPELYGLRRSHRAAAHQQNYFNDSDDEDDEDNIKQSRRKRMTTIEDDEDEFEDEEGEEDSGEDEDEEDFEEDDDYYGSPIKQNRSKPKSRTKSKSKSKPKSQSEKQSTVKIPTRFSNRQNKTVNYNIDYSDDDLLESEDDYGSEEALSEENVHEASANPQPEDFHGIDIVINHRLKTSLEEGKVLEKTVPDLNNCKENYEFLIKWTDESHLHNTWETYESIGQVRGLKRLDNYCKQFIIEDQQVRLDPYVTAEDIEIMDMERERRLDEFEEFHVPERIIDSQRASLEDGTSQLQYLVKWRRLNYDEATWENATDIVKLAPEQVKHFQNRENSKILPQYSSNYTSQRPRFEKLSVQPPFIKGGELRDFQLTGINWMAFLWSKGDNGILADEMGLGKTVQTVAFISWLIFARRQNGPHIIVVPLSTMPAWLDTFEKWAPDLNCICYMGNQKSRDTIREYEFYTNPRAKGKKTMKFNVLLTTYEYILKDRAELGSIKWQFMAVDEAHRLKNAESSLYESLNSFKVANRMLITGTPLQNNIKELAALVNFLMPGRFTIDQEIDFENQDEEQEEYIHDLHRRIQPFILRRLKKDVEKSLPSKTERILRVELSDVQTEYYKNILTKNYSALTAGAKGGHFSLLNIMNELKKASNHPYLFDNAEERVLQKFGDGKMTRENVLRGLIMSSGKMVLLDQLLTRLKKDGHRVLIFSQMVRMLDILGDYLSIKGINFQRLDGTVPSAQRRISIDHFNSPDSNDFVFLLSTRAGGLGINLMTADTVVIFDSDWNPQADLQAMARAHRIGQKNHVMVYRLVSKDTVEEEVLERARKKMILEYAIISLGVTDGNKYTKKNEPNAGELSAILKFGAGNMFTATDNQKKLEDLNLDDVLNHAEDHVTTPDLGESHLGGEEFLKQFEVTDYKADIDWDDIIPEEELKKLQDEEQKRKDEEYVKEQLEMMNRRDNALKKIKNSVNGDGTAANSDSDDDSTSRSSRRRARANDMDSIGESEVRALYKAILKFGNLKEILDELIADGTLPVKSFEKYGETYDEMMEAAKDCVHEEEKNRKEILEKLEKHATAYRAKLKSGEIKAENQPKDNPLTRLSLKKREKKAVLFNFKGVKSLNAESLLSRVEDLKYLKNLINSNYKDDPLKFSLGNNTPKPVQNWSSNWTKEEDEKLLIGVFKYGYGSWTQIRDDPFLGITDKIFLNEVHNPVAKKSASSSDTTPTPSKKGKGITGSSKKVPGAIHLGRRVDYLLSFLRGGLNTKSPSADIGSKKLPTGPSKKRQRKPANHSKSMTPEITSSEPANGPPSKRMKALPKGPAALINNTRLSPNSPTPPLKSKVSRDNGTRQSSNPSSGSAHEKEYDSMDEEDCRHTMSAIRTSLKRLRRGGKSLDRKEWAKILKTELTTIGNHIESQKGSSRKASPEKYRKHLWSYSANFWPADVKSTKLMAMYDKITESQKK
# [12] = test system: N/A; test: Trypanosoma cruzi proteasome luciferase counter-screen; assay type: functional; conditions: 9.37 µM
SMILES,Percent Effect [1] [%],Percent Effect [2] [%],Percent Effect [3] [%],Percent Effect [4] [%],Percent Effect [5] [%],Percent Effect [6] [%],Percent Effect [7] [%],Percent Effect [8] [%],Percent Effect [9] [%],Percent Effect [10] [%],Percent Effect [11] [%],Percent Effect [12]
Cc1ccc(C(=O)N2CCN(CC(O)c3ccc(F)cc3)CC2)s1 (configuration not stated),-2.93,7.89,6.49,18.1,-0.564,0.766,4.34,13.7,5.39,9.76,-0.68,
Cc1cc(C)n(CC(=O)NC(Cc2ccsc2)c2ccccn2)c(=O)n1 (configuration not stated),-10.3,12.2,-6.03,12.5,8.5,-4.87,9.2,-8.13,5.38,11.7,-22.9,
Cc1nc(CCCNC(=O)C2CC(=O)N(C(C)(C)C)C2)sc1C (configuration not stated),-3.07,5.48,-0.283,4.12,-3.57,-2,7.79,12.9,5.21,13.6,-5.51,
CCN(CC)Cc1cn2c(n1)CN(C(=O)c1cc(C)on1)CC2,-2.81,16.2,5.86,-5.08,-4.01,9.24,23.2,-1.45,2.16,10.3,-0.746,
Cc1ccc(OCC(=O)NCc2ccccc2F)nc1,-2.7,19.2,-0.689,12.5,4.56,-2.4,8.13,13.8,7.29,13.6,-4.08,
CC(C)CC1SCC(=O)Nc2c1cnn2-c1ccc(F)cc1 (configuration not stated),-4.89,6.67,1.34,3.64,4.91,-3.35,2.03,1.9,6.35,7.69,-4.25,
CNC(=O)C1Cn2ccnc2C2(CCN(CCF)CC2)O1 (configuration not stated),-1.42,5.2,2.6,-5.27,-8.97,0.645,13.1,15.2,3.17,3.85,-5.68,
CC(Cn1cccn1)NC(=O)NCCc1cnn(C)c1 (configuration not stated),1.95,2.53,-9,-14.8,-9.91,0.38,10.7,24.5,5.42,8.86,-3.48,
Cc1cnn(CC2CCCN2C(=O)CCc2nc3ccccc3[nH]2)c1 (configuration not stated),-4.12,7.59,-2.81,11.1,4.82,0.38,-3.69,-14.8,1.48,8.86,-1.08,
Cc1nc(CN2CCCN(CC(=O)Nc3cccnc3)CC2)no1,-3.59,18.2,4.53,-8.79,-0.294,4.84,,23.7,5.71,9.41,-14,15.2% and 14.2%
CSCC(=O)N1CCC2(CC1)c1ccccc1CC2O (configuration not stated),-1.39,18.2,10.7,2.45,2.26,-4.14,18.5,5.92,5.38,11.1,-3.92,
CCC(=O)Nc1nnc(CCCOc2ccccc2)s1,-6.68,-1.33,6.74,2.25,1.77,-9.68,10.3,-7.47,7.41,5.13,-0.786,
CCc1cnc(CN(C(C)=O)C2CCN(CCS(C)(=O)=O)C2)o1 (configuration not stated),-2.33,6.94,-4.16,16.1,0.291,9.27,13.3,10.7,4.21,10.3,-8.92,
Cn1cc2c(n1)C(COCC1CC1)CN(Cc1ccccn1)C2 (configuration not stated),-6.24,-2.7,0.433,-2.97,4.2,-0.319,9.22,9.46,6.49,10.3,4.91,
COCc1ccc(CNC(=O)C2=NN(c3ccccc3)C(=O)CN2)cc1,-0.976,5.41,6.06,-1.63,-9.09,1.24,14,53.6,3.23,13.6,-4.43,
O=C(c1ccncc1)N1CCC(c2nc(O)cc(-c3ccncc3)n2)C1 (configuration not stated),-4.75,21.3,0.106,-1.99,0.984,-2.1,,4.05,6.38,14.1,-6.07,6.33% and 4.26%
O=C(C1=CCCC1)N1C[C@@H]2COC[C@]2(COc2cccnc2)C1,-2.49,2.7,7.33,5.37,-1.27,5.41,,0.513,0,-2.56,4.29,7.45% and 8.06%
c1ccc(OCC2CC3(CCN(c4ncccn4)CC3)CO2)nc1 (configuration not stated),-0.807,1.33,3.04,-2.52,-1.57,-5.46,10.9,14,0,-2.56,-5.94,
CN(Cc1cc[nH]n1)C(=O)c1cccc(CCC(C)(C)O)c1,-4.29,-2.67,0.5,1.39,-5.16,-0.521,,-13.1,0.546,3.7,-5.03,6.9% and 8.45%
Cc1ccc(C2CSCCN2C(=O)c2ccsc2)o1 (configuration not stated),-7.12,8.11,5.16,3.24,-1.66,4.22,8.15,-0.446,1.07,6.17,-3.21,
Cc1ccc(C(=O)N2CCSCC2)cc1NC(=O)Cn1cncn1,-4.05,16.4,-5.58,10.2,7.74,-7.98,17.6,-4.75,6.25,18.5,-7.01,
CCc1n[nH]c(C2CN(C(=O)c3csnn3)CCO2)n1 (configuration not stated),-7.28,10.4,0.934,4.09,7.15,-5.26,6.06,3.52,2.86,11.8,-11.6,
